Reference: the supplement of paper PMC12494721
Where a name gives a salt, the structure may show the parent alone.

Assays:
Conditions in all cases: 20 µM; incubation time: 27 h, anaerobic, 37 °C;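 for the amine columns active = adjusted P below 0.05 in both replicates with a change the same way and a mean fold change under 0.8 or over 1.25; inactive = the rest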
[1] = test system: Clostridium sporogenes DSM 1664; assay: growth (OD595) fold change vs plate DMSO controls (fold change (ratio)); higher = more growth
Outline: (§1)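 The reported measure is growth: the fold change against the median of DMSO controls on the plate. Absorbance at 595 nm from anaerobic 96-well mGAM cultures grown for 27 h at 37 °C was blank-subtracted, corrected for background with 20 µM compound solutions in water, and converted to OD with a calibration factor of 5. Fold changes above 1.5 appear as NA, and values are the mean of 2 biological replicates.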

[2] = test system: Escherichia coli IAI1; assay: as above
Outline: as §1

[3] = test system: Klebsiella aerogenes DSM 30053; assay: as above
Outline: as §1

[4] = test system: Ruminococcus gnavus DSM 108212; assay: as above
Outline: as §1

[5] = test system: Klebsiella aerogenes DSM 30053; assay: fold change of Histamine concentration vs plate DMSO controls (fold change (ratio)); higher = more amine produced, active = hit call of the paper (significant change in both replicates, either direction)
Outline: (§2)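 Each value is the fold change relative to DMSO-only wells on the same plate. Four gut bacterial strains were grown anaerobically in mGAM at 37 °C for 27 h in 80 µL wells, starting at OD 0.1 before a 1:1 dilution, with compounds at 20 µM final (sweeteners 50 µM). Whole cultures were extracted with cold acetonitrile/methanol containing 0.1% formic acid, centrifuged, and amines were quantified by LC–triple-quadrupole MS (dynamic MRM) against external calibration curves with within-batch drift correction. Values are means of 2 biological replicates.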

[6] = test system: Clostridium sporogenes DSM 1664; assay: fold change of Tryptamine concentration vs plate DMSO controls (fold change (ratio)); higher = more amine produced, active = hit call of the paper (significant change in both replicates, either direction)
Outline: as §2

[7] = test system: Ruminococcus gnavus DSM 108212; assay: as above
Outline: as §2

[8] = test system: Escherichia coli IAI1; assay: fold change of Putrescine concentration vs plate DMSO controls (fold change (ratio)); higher = more amine produced, active = hit call of the paper (significant change in both replicates, either direction)
Outline: as §2

[9] = test system: Klebsiella aerogenes DSM 30053; assay: as above
Outline: as §2

[10] = test system: Escherichia coli IAI1; assay: fold change of Cadaverine concentration vs plate DMSO controls (fold change (ratio)); higher = more amine produced, active = hit call of the paper (significant change in both replicates, either direction)
Outline: as §2

[11] = test system: Klebsiella aerogenes DSM 30053; assay: as above
Outline: as §2

[12] = test system: Ruminococcus gnavus DSM 108212; assay: fold change of 2-Phenylethylamine concentration vs plate DMSO controls (fold change (ratio)); higher = more amine produced, active = hit call of the paper (significant change in both replicates, either direction)
Outline: as §2

Row | Compound | growth [1] | growth [2] | growth [3] | growth [4] | fold change of Histamine concentration [5] | fold change of Tryptamine concentration [6] | fold change of Tryptamine concentration [7] | fold change of Putrescine concentration [8] | fold change of Putrescine concentration [9] | fold change of Cadaverine concentration [10] | fold change of Cadaverine concentration [11] | fold change of 2-Phenylethylamine concentration [12]
1 | Cc1cc(C2CC2)nc(Nc2ccccc2)n1 | 0.944 | 1.01 | 0.977 | 0.987 | 1.04 (inactive) | 0.966 (inactive) | 0.968 (inactive) | 0.975 (inactive) | 0.972 (inactive) | 1.01 (inactive) | 0.99 (inactive) | 1.2 (inactive)
2 | CCC(=O)O[C@@](Cc1ccccc1)(c1ccccc1)[C@@H](C)CN(C)C [Levopropoxyphene napsylate] | 1.06 | 1.03 | 1.05 | 1.18 | 0.942 (inactive) | 1.04 (inactive) | 1.01 (inactive) | 1.03 (inactive) | 1 (inactive) | 1.03 (inactive) | 1.01 (inactive) | 1.03 (inactive)
3 | CCc1cc(C)cc(CC)c1-c1c(OC(=O)C(C)(C)C)n2n(c1=O)CCOCC2 | 0.933 | 1.05 | 0.985 | 0.919 | 0.979 (inactive) | 1.11 (inactive) | 0.99 (inactive) | 1.02 (inactive) | 1.01 (inactive) | 1.05 (inactive) | 0.994 (inactive) | 0.985 (inactive)
4 | CO/C=C(/C(=O)OC)c1ccccc1Oc1cc(Oc2ccccc2C#N)ncn1 | 0.938 | 0.996 | 1.01 | 0.966 | 0.996 (inactive) | 1.02 (inactive) | 1.01 (inactive) | 1.04 (inactive) | 0.994 (inactive) | 0.962 (inactive) | 0.992 (inactive) | 1.01 (inactive)
5 | CC1COC(Cn2cncn2)(c2ccc(Oc3ccc(Cl)cc3)cc2Cl)O1 (centres undefined) | 1.16 | 1.02 | 1.01 | 1.13 | 1.01 (inactive) | 0.964 (inactive) | 0.934 (inactive) | 1.02 (inactive) | 0.996 (inactive) | 0.995 (inactive) | 0.995 (inactive) | 0.954 (inactive)
6 | OC(c1ccccc1)(c1ccccc1)C1CCNCC1 [Azacyclonol] | 1.09 | 1.01 | 1.01 | 1.1 | 1.06 (inactive) | 1.02 (inactive) | 1.07 (inactive) | 1.02 (inactive) | 1.01 (inactive) | 0.849 (inactive) | 1 (inactive) | 1.06 (inactive)
7 | c1ccc2c(c1)Nc1ccccc1S2 [Phenothiazine] | 1.09 | 0.906 | 0.937 | 1.02 | 0.931 (inactive) | 0.995 (inactive) | 1.01 (inactive) | 0.944 (inactive) | 0.953 (inactive) | 1.03 (inactive) | 0.973 (inactive) | 0.974 (inactive)
8 | CCN[C@@H](C)Cc1cccc(C(F)(F)F)c1 [Dexfenfluramine hydrochloride] | 1.03 | 1.05 | 1.1 | 0.954 | 0.833 (inactive) | 1.28 (inactive) | 1.07 (inactive) | 1.02 (inactive) | 0.95 (inactive) | 0.869 (inactive) | 1.06 (inactive) | 1.16 (inactive)
9 | NCC1(CC(=O)O)CCCCC1 [Gabapentin] | 1.14 | 1.15 | 1.03 | 1 | 1.04 (inactive) | 0.986 (inactive) | 1.03 (inactive) | 1.03 (inactive) | 1 (inactive) | 1.02 (inactive) | 0.985 (inactive) | 1.07 (inactive)
10 | COC(=O)Nc1nc2ccccc2[nH]1 | 0.898 | 0.977 | 0.989 | 0.903 | 1.01 (inactive) | 0.968 (inactive) | 0.959 (inactive) | 0.997 (inactive) | 1 (inactive) | 1 (inactive) | 0.989 (inactive) | 0.951 (inactive)
11 | CCCCc1c(C)nc(NCC)nc1OS(=O)(=O)N(C)C | 0.862 | 1.04 | 0.957 | 0.952 | 1.03 (inactive) | 1.06 (inactive) | 0.959 (inactive) | 0.985 (inactive) | 0.995 (inactive) | 1.01 (inactive) | 0.998 (inactive) | 0.996 (inactive)
12 | Cc1cc(C(F)(C(F)(F)F)C(F)(F)F)ccc1NC(=O)c1cccc(I)c1C(=O)NC(C)(C)CS(C)(=O)=O | 1.23 | 0.991 | 1.02 | 0.917 | 1 (inactive) | 0.921 (inactive) | 0.939 (inactive) | 0.989 (inactive) | 1 (inactive) | 1 (inactive) | 0.987 (inactive) | 0.908 (inactive)
13 | CCn1cc(C(=O)O)c(=O)c2cc3c(cc21)OCO3 [Oxolinic acid] | 0 | 0.0401 | 0.348 | 0.896 | 0.275 (active) | 0.0614 (active) | 1 (inactive) | 0.59 (active) | 1.08 (inactive) | 0.227 (active) | 0.976 (inactive) | 0.959 (inactive)
14 | C[C@]12Cc3c[nH]nc3C[C@@H]1CC[C@@H]1[C@@H]2CC[C@@]2(C)[C@H]1CC[C@]2(C)O [Stanozolol] | 1.18 | 0.985 | 1.1 | 1.05 | 0.911 (inactive) | 0.973 (inactive) | 0.976 (inactive) | 0.981 (inactive) | 0.99 (inactive) | 0.959 (inactive) | 1.02 (inactive) | 1 (inactive)
15 | COCc1cnc(C2=NC(C)(C(C)C)C(=O)N2)c(C(=O)O)c1 (centres undefined) | 1.1 | 1.04 | 0.971 | 0.967 | 1.03 (inactive) | 1.11 (inactive) | 1.17 (inactive) | 0.961 (inactive) | 0.797 (inactive) | 0.852 (inactive) | 1.06 (inactive) | 1.43 (inactive)
16 | O=[N+]([O-])O[C@H]1CO[C@H]2[C@@H]1OC[C@H]2O[N+](=O)[O-] [Isosorbide dinitrate] | 0.818 | 1.09 | 1.08 | 1.25 | 0.954 (inactive) | 1.03 (inactive) | 1 (inactive) | 1.06 (inactive) | 0.97 (inactive) | 0.94 (inactive) | 1.02 (inactive) | 1.06 (inactive)
17 | CC(C)N(C(=O)COc1nnc(C(F)(F)F)s1)c1ccc(F)cc1 | 0.961 | 0.973 | 1.01 | 0.978 | 1.02 (inactive) | 1.01 (inactive) | 0.886 (inactive) | 1 (inactive) | 1 (inactive) | 1.02 (inactive) | 0.989 (inactive) | 0.832 (inactive)
18 | NC(=O)CN1CC(O)CC1=O (centres undefined) [Oxiracetam] | 0.902 | 0.994 | 0.98 | 0.915 | 1 (inactive) | 1.14 (inactive) | 1.1 (inactive) | 0.941 (inactive) | 0.865 (inactive) | 0.876 (inactive) | 1.07 (inactive) | 1.14 (inactive)
19 | CCc1cccc(C)c1N(C(=O)CCl)[C@@H](C)COC | 1.01 | 1.01 | 0.995 | 0.912 | 1.01 (inactive) | 1.07 (inactive) | 1.01 (inactive) | 1.02 (inactive) | 0.999 (inactive) | 0.998 (inactive) | 0.997 (inactive) | 1.04 (inactive)
20 | COc1cc(C)c(C(=O)c2c(OC)ccc(Br)c2C)c(OC)c1OC | 1.04 | 1.05 | 1.04 | 1.1 | 0.967 (inactive) | 0.978 (inactive) | 1.01 (inactive) | 1.02 (inactive) | 1.02 (inactive) | 1.07 (inactive) | 1.01 (inactive) | 1 (inactive)
21 | COC(=O)N(OC)c1ccccc1COc1ccn(-c2ccc(Cl)cc2)n1 | 0.99 | 0.988 | 1.07 | 1.02 | 1.02 (inactive) | 1.02 (inactive) | 0.921 (inactive) | 1.04 (inactive) | 1.02 (inactive) | 1.01 (inactive) | 1 (inactive) | 0.888 (inactive)
22 | C[C@]12CCC(=O)C=C1C=C[C@@H]1[C@@H]2CC[C@@]2(C)[C@H]1CC[C@@]2(O)CCC(=O)O [Canrenoic acid potassium salt] | 1.1 | 1 | 1.02 | 0.902 | 0.964 (inactive) | 1.05 (inactive) | 1.06 (inactive) | 1.02 (inactive) | 0.98 (inactive) | 0.997 (inactive) | 0.996 (inactive) | 1.09 (inactive)
